PfHsp90 yeast 2 – growth inhibition of PfHsp90-expressing yeast, primary screen, antimalarial PfHsp90 inhibitor project, S. cerevisiae, BacTiter-Glo luminescence, single point, set 2. BacTiter-Glo ATP, 48 h; yeast lacking PDR1 and PDR3 efflux regulators. inhibition, % at 9.4 µM. hit rate 0.32% among 310,000. AID 504621, 2011;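 active = every replicate shows inhibition above about 80%, whatever the replicate mean, limit read from the data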;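 note: 0% = DMSO neutral controls and 100% = 20 µM radicicol positive controls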
tim23-1 inh – growth inhibitors of tim23-1 mutant yeast, primary screen, luminescence, uHTS | inhibition, % at 20 µM | S. cerevisiae tim23-1 growth, BacTiter-Glo luminescence, 24 h | AID 463212, 2010 | hit rate 1.3% among 330,000;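 active = growth inhibition of the mutant yeast at or above 50%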;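 note: temperature-sensitive mutant grown at 25 °C; plate controls were DMSO-treated mutant yeast for no effect and medium wells lacking yeast for full effect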
NLRP3 yeast inh – NALP3 inflammasome inhibitors in reconstituted yeast, primary screen, luminescence, uHTS | AID 2825, 2010 | Yeast reconstituted NLRP3/ASC/caspase-1, beta-gal luminescence, 24 h | hit rate 0.39% among 330,000 | inhibition, % at 10 µM;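 active = inhibition of 50% or more; inactive = inhibition below 50%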;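 note: plate controls were induced DMSO wells for no effect and uninduced yeast grown without galactose for full effect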
TIM10 inh – growth inhibitors of isogenic TIM10 control yeast, primary screen, counter-screen for tim10-1 yeast inhibitor project, luminescence, uHTS; S. cerevisiae TIM10 strain growth, BacTiter-Glo luminescence, 24 h; inhibition, % at 10 µM; hit rate 1.4% among 330,000;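 active = inhibition of 40% or more at the single tested concentration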;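 note: wild-type TIM10 isogenic control strain grown at permissive 25 °C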
tim10-1 inh – growth inhibitors of tim10-1 mutant yeast, primary screen, luminescence, uHTS | S. cerevisiae tim10-1 ts strain growth, BacTiter-Glo, 24 h | inhibition, % at 20 µM | hit rate 2.2% among 330,000 | AID 463190, 2010;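 active = inhibition of at least 40%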;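 note: mutant grown at 25 °C; 0% = DMSO wells with yeast and 100% = wells holding no yeast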
tim10-1 conf – growth inhibitors of tim10-1 mutant yeast, confirmation, single concentration, luminescence, S. cerevisiae | shares compounds with tim10-1 inh | S. cerevisiae tim10-1 ts strain growth, BacTiter-Glo, 24 h | inhibition, % at 20 µM | hit rate 56% among 7,400;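 active = inhibition of yeast growth at or above a set limit in either of two repeat tests at 20 µM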;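 note: tim10-1 mutant grown at permissive 25 °C to find synthetic lethal compounds; 0% = DMSO yeast wells and 100% = medium wells without yeast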
An asterisk follows results filed as active; nt = no result given. A selection: hits, their analogues and other compounds. The true share with any hit is near 3.7%.

SMILES	PfHsp90 yeast 2	tim23-1 inh	NLRP3 yeast inh	TIM10 inh	tim10-1 inh	tim10-1 conf
Cc1occc1C(=O)Nc1sc2c(c1C(N)=O)CCCCC2	-17.4	27.7	3.4	38.7	48.5*	23.3
COc1ccc(CC(=O)O/N=C(\N)Cc2ccc([N+](=O)[O-])cc2)cc1	-3.8	28.7	17.4	27.6	42.7*	62.6*
O=C(NCCC1=CCCCC1)C(=O)c1c[nH]c2ccccc12	13.0	-2.5	8.6	2.4	-9.0	nt
CCOc1cc(/C=C2\CN(CC)C/C(=C\c3ccc(O)c(OCC)c3)C2=O)ccc1O	-11.0	42.2	19.9	33.7	49.0*	29.0
CN(C)c1ccc(/C=C/c2nc3ccccc3s2)cc1	35.8	24.8	23.7	35.6	46.5*	55.5*
N#C/C(C(=O)N1CCCCC1)=C1/N=C(N)c2ccccc21	27.5	13.7	11.5	4.3	2.4	nt
O=S(=O)(Cc1ccccc1)N(O)c1ccccc1	6.1	13.1	2.6	14.3	-2.3	nt
CC1CCCN(S(=O)(=O)c2ccc(C(=O)Nc3nnc(-c4ccccn4)o3)cc2)C1 (stereo not given)	-18.3	4.7	-2.8	9.2	20.8	nt
Cc1ccc2c(CNCc3ccccc3)cc(=O)oc2c1	32.6	27.2	31.5	6.7	-12.9	nt
COc1ccc(-c2csc(N)n2)cc1	18.5	13.6	0.6	10.5	19.9	nt
S=C(NCCCNC(=S)Nc1ccccc1)Nc1ccccc1	-1.5	22.4	1.4	4.8	10.4	nt
CCOC(=O)c1cc(C)n(-c2ccc(OC)c(OC)c2)c1C	1.8	15.2	-1.3	17.2	47.1*	9.5
CCOC(=O)c1c(C)[nH]c(C)c1C(=O)COC(=O)CCOc1ccccc1OC	-14.1	9.2	28.1	14.8	25.1	nt
O=C(Cc1cccs1)N1CCN=C1SCc1ccccc1F	30.0	24.4	17.1	2.5	16.3	nt
CCOC(=O)Cc1csc(NC(=O)c2ccc(C)cc2)n1	1.7	-1.1	36.9	10.9	-22.9	nt
Cc1ccc(/C=C/C(=O)c2c(C)cc(C)[nH]c2=O)cc1	nt	26.7	3.0	30.9	42.9*	38.5*
Oc1ccc(Cl)cc1C1=NNC(c2cccs2)C1 (stereo not given)	-34.0	44.8	-11.7	30.5	-11.9	nt
O=C(NCc1ccco1)c1cc2nc(-c3cccs3)cc(C(F)(F)F)n2n1	4.3	7.6	5.5	14.4	42.8*	28.0
COc1ccc(N2CCN(C(=O)CCCCCn3c(=O)[nH]c4ccsc4c3=O)CC2)cc1	-6.0	9.1	5.6	-13.8	-1.1	nt
COc1ccc2c(c1)CCC/C2=N\Nc1nc(C(=O)NN)cs1	nt	28.1	3.0	24.9	41.0*	38.2*
CC(C)(C)c1ccc(/C=C(\C#N)C(=O)NCCN2CCOCC2)cc1	nt	43.4	15.1	32.4	40.1*	32.5*
Brc1ccc(Oc2nnnn2-c2ccccc2)cc1	-11.8	47.6	-3.3	9.9	43.7*	35.2*
CCC1CCCCN1S(=O)(=O)c1ccc(C(=O)Nc2nnc(-c3cccs3)o2)cc1 (stereo not given)	-27.3	21.1	5.4	17.7	44.9*	27.4
CC(=O)Nc1ccc(S(=O)(=O)N2C(=O)c3cccc4cccc2c34)cc1	nt	-17.0	6.1	-6.2	-1.3	nt
COc1cc(CNC2CCCC2)cc(Br)c1OCC(=O)Nc1ccccc1C	-12.2	23.8	15.2	11.2	5.6	nt
COc1ccc(OCC(=O)Nc2ccc(S(=O)(=O)N3CCCCC3)cc2)cc1	6.9	43.3	7.0	28.0	44.9*	51.8*
COc1cc(C=C(c2nc3ccccc3s2)c2nc3ccccc3s2)ccc1O	3.9	27.6	27.1	34.8	51.1*	39.0*

Screening data deposited in PubChem by several laboratories.
